Reference: PubChem BioAssay AID1878 (Sanford-Burnham Center for Chemical Genomics, 2009)
The campaign covered roughly 1,000 compounds. About 200 (20%) were called active. No stated cut-off is given here; in the data, active means inhibition above about 55%; inactive means the rest. A selection follows. Results with a measured potency or affinity are listed apart.

target: Dual specificity protein phosphatase 3 (Homo sapiens) (UniProt P51452); assay: VHR1 phosphatase inhibitors, biochemical (AID 1878); conditions: recombinant VHR phosphatase, fluorogenic substrate; at 13.3 µM; active compounds read high
Sequence (P51452 whole entry, looked up): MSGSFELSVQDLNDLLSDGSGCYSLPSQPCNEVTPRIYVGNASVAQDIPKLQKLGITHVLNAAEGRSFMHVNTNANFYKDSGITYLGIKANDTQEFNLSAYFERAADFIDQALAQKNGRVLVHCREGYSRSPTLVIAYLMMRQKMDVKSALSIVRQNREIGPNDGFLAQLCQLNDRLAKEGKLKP

SMILES | inhibition
Cn1c2ccccc2c(=O)c2ccc(C#Cc3ccccn3)cc21 | 75.5% (active)
Cc1nc2cc(NC(=O)c3ccc(Cl)cc3)ccc2n1C | -9.5% (inactive)
Cc1ccc2oc(C(=O)N3CCN(C)C[C@@H]3C(C)C)c(C)c2c1 | -13.8% (inactive)
CCCCN(CC)CCNC(=O)C1CCN(S(=O)(=O)c2cccc3nsnc23)CC1 | 8.4% (inactive)
Cc1ccccc1NC(=O)CN1C(=O)N/C(=C\c2ccccc2OCc2ccc(C(=O)O)cc2)C1=O | 84.1% (active)
Cc1ccc(-n2nc3c(=O)n(CCCC(=O)NCc4ccco4)nc(C)c3c2C)cc1 | -4.7% (inactive)
O=c1oc(-c2ccccc2Cl)nc2ccsc12 | 5.6% (inactive)
CN1CC(=O)N2Cc3[nH]c4ccccc4c3C[C@H]2C1=O | 11.2% (inactive)
O=C(C1CC1)N1N=C(c2cccc(Br)c2)CC1(O)C(F)(F)F (stereo not given) | 2.7% (inactive)
CCOc1ccc(C(=O)N2CCC3(CC2)NCCc2[nH]cnc23)cc1 | -8.9% (inactive)
Cc1ccc(CNCc2ccco2)cc1 | -2.3% (inactive)
CCCC(=O)Nc1ccc(S(=O)(=O)N2CCOCC2)cc1 | -5.6% (inactive)
Cc1cc(C(=O)N/N=C/c2cc([N+](=O)[O-])cc(C)c2O)n[nH]1 | 76.1% (active)
COc1ccccc1-c1cc(C(=O)Nc2cccnc2Cl)no1 | 12.2% (inactive)
COc1ccc(NC(=O)Cc2nnc(SCC(=O)NC3CCCC3)n2C)cc1 | -4.1% (inactive)
COc1cc(/C=N/n2c(C)nc3ccccc3c2=O)ccc1O | 16.3% (inactive)
CNC1(C(N)=O)CCNCC1 | -8.1% (inactive)
CCN(CC)CCCNc1oc(-c2ccccc2[N+](=O)[O-])nc1C#N | 22.5% (inactive)
COc1ccc(N(C(=O)c2snc(C(N)=O)c2N)C(C(=O)NC2CCCC2)c2ccc(F)cc2)c(OC)c1 (stereo not given) | -0.8% (inactive)
O=C(O)c1ccc(Nc2nc(-c3ccc([N+](=O)[O-])cc3)nc3ccccc23)cc1 | 97.6% (active)
C/C(=N\N1CCN(c2ccccc2)CC1)c1ccc(O)cc1 | -1.9% (inactive)
CC(Cc1n[nH]c(=S)n1N)c1ccccc1 (stereo not given) | -2.8% (inactive)
COc1ccc(OC)c2c(C)cc(C)nc12 | -3.6% (inactive)
Cc1ccc(S(=O)(=O)NCC(=O)N2CCc3ccccc3C2)cc1 | 7.4% (inactive)
Oc1ccc(-c2nc3ccccc3nc2-c2ccccc2)cc1 | -3.2% (inactive)
